Results from PubChem BioAssay (NCATS).
Inconclusive results are not listed. The source made the active and inactive calls. Calls follow the shape of the dose curve; as a rule, active = well fitted inhibition curve with a large enough effect; inconclusive = small, poorly fitted or top-dose-only effect; inactive = flat fitted curve, though single readings scatter.

Tested on: HACAT
Assay: qHTS assay to identify novel small-molecules to repurpose for Merkel cell carcinoma treatment (AID 1296009); also: nearly all actives have a fitted effect of over 60% in size
Settings: MCC and control cell lines, CellTiter-Glo viability, 72 h; at 44.8 µM (top of the series) unless noted
Method in brief: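 CellTiter-Glo luminescence after 72 hr compound exposure at 37 degree celsius gave cell viability. Libraries NPC and MIPE were run as 8- and 11-point dose responses; RLUs normalized to DMSO (negative) and no-cell (cytotoxicity) controls.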

Q: How did the outcome turn out when `CC1(C)C[C@H]2C3=CCC4[C@@]5(C)CC[C@H](O[C@H]6O[C@H](C(=O)O)[C@@H](O)[C@H](O)[C@H]6O[C@H]6O[C@H](CO)[C@@H](O)[C@H](O)[C@H]6O[C@@H]6O[C@H](CO)[C@@H](O)[C@H](O)[C@H]6O)[C@](C)(CO)C5CC[C@@]4(C)[C@]3(C)CC[C@@]2(C)[C@H](O[C@@H]2OC[C@H](O)[C@H](OC3O[C@H](CO)[C@@H](O)[C@H](O)[C@H]3O)[C@H]2O)[C@@H]1O` (stereo not given in full) was run?
A: Its outcome is “inactive [at 9.27 µM]”.

Q: `COc1cc(C[C@H]2COC(=O)[C@@H]2Cc2ccc(O)c(OC)c2)ccc1O` was tested. Which outcome did it give?
A: The outcome was “inactive”.

Q: Which outcome does the source give for `O=C(OCc1cccc(O)c1O[C@@H]1O[C@H](CO)[C@@H](O)[C@H](O)[C@H]1O)C1(O)C(=O)C2C=CC1C1C=CC(=O)C(O)(C(=O)OCc3cccc(O)c3O[C@@H]3O[C@H](CO)[C@@H](O)[C@H](O)[C@H]3O)C21` (stereo not given in full) here?
A: Its outcome is “inactive [at 9.27 µM]”.

Q: How did the outcome turn out when `CC(=O)NC(CCC(=O)O)C(=O)NCCc1ccc(O)cc1` (stereo not given) was run?
A: Its outcome is “inactive”.

Q: With `CC(=O)O[C@@H]1C[C@]2(C)[C@@]3(CCC4[C@@]5(C)CC[C@H](O[C@@H]6O[C@H](C(=O)O)[C@@H](O)[C@H](O[C@@H]7O[C@H](CO)[C@H](O)[C@H](O)[C@H]7O[C@@H]7O[C@@H](C)[C@H](O)[C@@H](O)[C@H]7O[C@@H]7OC[C@](O)(CO)[C@H]7O)[C@H]6O[C@@H]6O[C@H](CO)[C@H](O)[C@H](O)[C@H]6O)C(C)(C)C5CC[C@]42C)O[C@@H](O)[C@]12C3CC(C)(C)[C@@H](OC(=O)/C=C/c1ccc(O)c(O)c1)[C@@H]2OC(=O)/C=C/c1ccccc1` (stereo not given in full) as the compound, how does the outcome read?
A: Its outcome is “inactive [at 9.27 µM]”.

Q: How did the outcome turn out when `CC1CCC2C(C)(C)CC(C)(CO)C2(O)C1C(=O)O` (stereo not given) was run?
A: The outcome was “inactive”.

Q: Which outcome does the source give for `C=C1C[C@@]23CC[C@@H]4[C@](C)(C(=O)O)CCC[C@@]4(C)C2=CC[C@H]1C3` here?
A: The outcome was “inactive”.

Q: For `CCOc1nc2cccc(C(=O)O)c2n1Cc1ccc(-c2ccccc2-c2noc(=O)[nH]2)cc1`, which outcome is on record?
A: Its outcome is “inactive”.

Q: With `C/C=C(\C)C(=O)OC[C@H]1O[C@H](O[C@H]2O[C@H](CO)[C@@H](OC(=O)/C(C)=C/C)[C@H](O)[C@H]2O[C@@H]2O[C@H](CO)[C@@H](O)[C@H](O)[C@H]2O)[C@H](O[C@@H]2O[C@H](CO)[C@@H](O)[C@H](O)[C@H]2O)[C@@H](O)[C@@H]1O` as the compound, how does the outcome read?
A: The outcome was “inactive [at 9.27 µM]”.

Q: `CCNC(=O)CCC/C=C\C[C@@H]1[C@@H](/C=C/C(O)CCc2ccccc2)[C@@H](O)C[C@@H]1O` (stereo not given in full) was tested. Which outcome did it give?
A: The outcome was “inactive”.

Q: With `C=C(C)C(=O)O[C@H]1C[C@@](C)(OC(C)=O)[C@@]2(O)CC[C@@](C)(O)[C@H](OC(C)=O)[C@@]23OC(=O)C(COC)=C13` as the compound, how does the outcome read?
A: Its outcome is “inactive [at 17.4 µM]”.

Q: For `CC(=O)O[C@@H]1[C@H]2[C@@H](OC(=O)c3ccccc3)[C@@H](C)C[C@]2(O)[C@H](OC(C)=O)[C@@]2(C)[C@@H]3CC(C)(C)C(=O)[C@]3(OC(C)=O)C[C@@]12C`, which outcome is on record?
A: Its outcome is “inactive [at 17.4 µM]”.

Q: How did the outcome turn out when `C=CC(C)(CC/C=C(\C)CC/C=C(\C)CC(O)/C=C(\C)C(=O)O)O[C@@H]1O[C@H](CO)[C@@H](O)[C@H](O)[C@H]1O[C@@H]1O[C@H](CO)[C@@H](O)[C@H](O)[C@H]1O` (stereo not given in full) was run?
A: The outcome was “inactive [at 17.4 µM]”.

Q: For `C/C=C(\C)C(=O)O[C@@H](C)[C@H]1CC[C@]2(O)C3CCC4C[C@@H](OC5CC(OC)C(OC6CC(OC)C(OC7CC(OC)C(OC8OC(C)C(OC9OC(CO)C(O)C(O)C9O)C(OC)C8O)C(C)O7)C(C)O6)C(C)O5)CC[C@]4(C)C3[C@H](O)[C@@H](O)[C@]12C` (stereo not given in full), which outcome is on record?
A: The outcome was “inactive [at 9.27 µM]”.

Q: `CC1(C)CC(=O)N(CCCCN2CCN(c3ncccn3)CC2)C(=O)C1` was tested. Which outcome did it give?
A: Its outcome is “inactive”.

Q: How did the outcome turn out when `C[C@@H]1CC[C@]2(C(=O)O)CC[C@]3(C)C(=CCC4[C@]5(C)C(CC[C@]43C)C(C)(C)[C@@H](O)[C@H](O)[C@@H]5O)C2[C@]1(C)O` (stereo not given in full) was run?
A: The outcome was “inactive [at 17.4 µM]”.

Q: With `O=C(COc1ccc(Cl)cc1)NC1CCC(NC(=O)COc2ccc(Cl)cc2)CC1` (stereo not given) as the compound, how does the outcome read?
A: Its outcome is “inactive”.

Q: `O=C(O)CCc1cccc(O[C@@H]2O[C@H](CO)[C@@H](O)[C@H](O)[C@H]2O)c1O` was tested. Which outcome did it give?
A: Its outcome is “inactive”.

Q: Which outcome does the source give for `OC[C@H]1O[C@@H](OC(CCCCc2ccc(O)cc2)CCc2ccc(O)cc2)[C@H](O[C@@H]2OC[C@](O)(CO)[C@H]2O)[C@@H](O)[C@@H]1O` (stereo not given in full) here?
A: Its outcome is “inactive [at 17.4 µM]”.

Q: How did the outcome turn out when `COc1cc2c(cc1OC)CN(C(=O)[C@@H](NCc1ccncc1)C(C)(C)C)CC2` was run?
A: The outcome was “inactive”.
